About 79,000 compounds went through this panel and 15% of them were active in at least one assay; those are over-represented in the sample as a whole. Unmarked numbers belong to inactive results. Calls of active or inactive are those of the source. Cut-off read from the data, not from the text of the source: active = growth inhibition above about 70%; inactive = the rest.
Experiments:
[1] = NCI Yeast Anticancer Drug Screen. Data for the rad50 strain (AID 155);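 note: 0% = growth of vehicle-only cultures of the same strain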; details: S. cerevisiae rad50 strain growth inhibition, active compounds read high
Procedure, shortened: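 Growth of the mutant yeast was measured after compound exposure and referenced to vehicle-treated cultures.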

[2] = NCI Yeast Anticancer Drug Screen. Data for the mec2-1 strain (AID 157); details: S. cerevisiae mec2-1 strain, active compounds read high
Procedure, shortened: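 Readout is yeast growth inhibition, normalised to vehicle-treated controls, in the mec2-1 strain exposed to compound.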

[3] = NCI Yeast Anticancer Drug Screen. Data for the sgs1 mgt1 strain (AID 161);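 note: 0% = growth of cultures given vehicle only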; details: S. cerevisiae sgs1 mgt1 strain, active compounds read high
Procedure, shortened: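 Yeast cells carrying a defined DNA-repair defect were exposed to test compounds. Growth inhibition was measured relative to vehicle-treated controls.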

[4] = NCI Yeast Anticancer Drug Screen. Data for the cln2 rad14 strain (AID 165);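 note: 0% = growth equal to vehicle treated cultures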; details: S. cerevisiae cln2 rad14 strain, active compounds read high
Procedure, shortened: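 Relative to vehicle controls, growth inhibition of compound-treated cln2 rad14 yeast was recorded.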

[5] = NCI Yeast Anticancer Drug Screen. Data for the bub3 strain (AID 167); details: S. cerevisiae bub3 mutant strain, active compounds read high
Procedure, shortened: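 Whole-cell yeast assay. The mutant strain was incubated with compounds, and growth inhibition was determined by comparison with vehicle-treated cells.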

[6] = NCI Yeast Anticancer Drug Screen. Data for the mlh1 rad18 strain (AID 175); details: S. cerevisiae mlh1 rad18 strain growth inhibition, active compounds read high
Procedure, shortened: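 Test agents were incubated with a yeast strain of defined genotype (DNA damage repair defect). Inhibition of growth was derived by comparison with vehicle-exposed cultures.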

[7] = at 5.0 µM (retest, dose inferred, filed as 0.5)
[8] = at 50.0 µM (retest, dose inferred, filed as 5.0)

Row | SMILES | growth inhibition [1, 7] | growth inhibition [1, 8] | growth inhibition ([1]; at 50.0 µM) | growth inhibition [2, 7] | growth inhibition [2, 8] | growth inhibition ([2]; at 50.0 µM) | growth inhibition [3, 7] | growth inhibition [3, 8] | growth inhibition ([3]; at 50.0 µM) | growth inhibition [4, 7] | growth inhibition [4, 8] | growth inhibition ([4]; at 50.0 µM) | growth inhibition [5, 7] | growth inhibition [5, 8] | growth inhibition ([5]; at 50.0 µM) | growth inhibition [6, 7] | growth inhibition [6, 8] | growth inhibition ([6]; at 50.0 µM)
1 | Cc1ccc(S(=O)(=O)C(Br)CC(=O)c2ccccc2)cc1 (centres undefined) | 64% | 96% (active) | 99% (active) | 67% | 97% (active) | 99.8% (active) | 67% | 97% (active) | 99.7% (active) | 90% (active) | 96% (active) | 99.5% (active) | 59% | 97% (active) | 99.7% (active) | 63% | 97% (active) | 99.3% (active)
2 | CC(C(=O)NN)C(O)C(C)(C)O (centres undefined) | 3% | -5% | 58.7% | -5% | -10% | 3.8% | 1% | 3% | -7.4% | 1% | -9% | -47.5% | -2% | 1% | -5.85% | 7% | 4% | 6.05%
3 | CN(C)c1ccccc1CN1CCCN(Cc2ccccc2N(C)C)C1 | -4% | 7% | 69.8% | 8% | 26% | 50% | 1% | 35% | 75.2% (active) | 0% | 2% | 4.45% | 2% | 6% | 1.5% | 18% | 35% | 63.3%

Source: PubChem BioAssay (NCI)
